Screens deposited in PubChem by National Center for Advancing Translational Sciences (NCATS).
A selection: hits, their analogues and other compounds. The true share with any hit is near 10%.
Pf growth 96h – inhibits malaria parasite growth, 96 h; P. falciparum luciferase reporter growth, 96 h; Potency, µM (highest dose often 28.7 µM), for inactives: top-dose activity change, negative = inhibition, usual class: inhibitors; 6.9% of 320,000 active; also: % is scaled to controls: 0 for no effect and ±100 for the full control effect
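96 h incubation, 37 C, 5% CO2, of luciferase-reporter P. falciparum-infected RBCs (2% hematocrit, 0.05% parasitemia final) with test compounds; endpoint luminescence.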
SARS PLP yeast – inhibitors of SARS-CoV papain-like protease in yeast; S. cerevisiae expressing SARS-CoV PLpro, growth rescue; Potency, µM (highest dose often 32.9 µM), inactives show top-dose activity, positive = growth rescue, hits mostly activators; 0.19% of 330,000 active; AID 485353; calls by dose curve; also: 0% is about no effect; nearly all actives have a fitted effect of over 55% in size
NS1 function inh – blocks influenza NS1 protein function; Potency, µM (titrated, usually from 46.1 µM), without a hit: top-dose activity, positive = more growth; 0.4% of 270,000 active; calls by dose curve; also: actives are rising curves; nearly all actives have a fitted effect of over 50% in size
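S. cerevisiae expressing influenza A NS1, grown in glucose, washed, then diluted 1:100 into pH 6.0 -URA galactose medium with 23 nl compound. Growth recovery read as OD600; NS1-free strain serves as control.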
Pf growth 48h – P. falciparum growth inhibition at 48 hours (one generation); P. falciparum luciferase growth in erythrocytes, 48 h; Potency, µM (series often up to 28.7 µM), for the others: at the top dose activity change, negative = inhibition, actives largely listed as inhibitors; AID 504832; 5.9% of 310,000 active; also: % is scaled to controls: 0 for no effect and ±100 for the full control effect
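Compounds are pin-transferred into medium, infected erythrocytes (2% hematocrit, 0.1% parasitemia final) are added, and plates sit one parasite generation at 37 C in 5% CO2. Detection reagent is then added and luminescence measured.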
* = called active by the depositor; ? = inconclusive; nt = no result shown. Unless noted, calls follow the shape of the dose curve; as a rule, active = well fitted inhibition curve with a large enough effect; inconclusive = small, poorly fitted or top-dose-only effect, or another doubt; inactive = no such curve, though single readings can be large or run the other way. Potency is read from the fitted curve at half-maximal effect.

SMILES	Pf growth 96h	SARS PLP yeast	NS1 function inh	Pf growth 48h
CN1C(=O)C2(c3ccccc31)N(C)CC(c1ccccn1)C21SC(=S)N(Cc2ccco2)C1=O (stereo not drawn)	?	-14%	-70%	9.3µM*
Cc1ccc(O)c(/C=N/NC(=O)c2[nH]ncc2Br)c1	?	-2%	3%	-63%
Cc1cccc(N=Cc2c(O)n(-c3ccccc3C)c(=O)[nH]c2=O)c1	7%	-2%	17%	nt
NS(=O)(=O)c1cc(Br)c(N=Nc2ccc(O)c3ncccc23)c(Br)c1	nt	nt	3%	nt
COc1ccc2c(c1)/C(=C/c1cnc[nH]1)C(=O)N2	5.2µM*	-16%	-103%	?
Clc1cccc(N2CCN(Cc3nc(-c4ccccc4)no3)CC2)c1	5.9µM*	-20%	-39%	2%
Cc1cc(F)ccc1S(=O)(=O)Nc1ccc(O)c(Sc2ncn[nH]2)c1	0%	4%	2%	-2%
COc1ccc2ccc(O)c(CN(C)CC(=O)Nc3ccccc3C(F)(F)F)c2c1	?	1%	15%	12µM*
COc1ccc(OCCn2cnc3ccccc32)cc1	?	-1%	-27%	-1%
O=C(Nc1ccncc1)c1cn(-c2ccccc2)nc1-c1cccs1	2.9µM*	-31%	-1%	nt
CCOC(=O)N1CCN(C(=O)c2ccc3nc(N4CCC(C)CC4)sc3c2)CC1	163%	4%	-8%	?
CO[C@H]1OC2O[C@@]3(C)CC[C@H]4[C@H](C)CC[C@@H]([C@H]1C)[C@@]24OO3 (stereo partly drawn)	0.0048µM*	nt	nt	0.0048µM*
COc1ccc(-c2nnc(SCC(=O)c3[nH]c(C)c(C(C)=O)c3C)o2)cc1	-1%	-3%	-8%	?
O=C(Nc1cccc(NC(=O)c2ccco2)c1)c1ccc2c(c1)OCCO2	-2%	1%	-3%	32%
O=C(Nc1cccc(C(=O)N2CCCc3ccccc32)c1)c1ccccc1	4.7µM*	-6%	-31%	?
Cc1cc(C(=O)CN2C(=O)NC(c3ccccc3)(c3ccccc3)C2=O)c(C)n1Cc1ccco1	-22%	0%	?	1.3µM*
CC(C)Oc1cc(-n2c(=S)[nH]c3ccccc3c2=O)c(Cl)cc1Cl	4.7µM*	-8%	-29%	5.9µM*
CCOc1ccccc1Nc1ncccc1C(=O)O	1%	9%	-13%	nt
CCOC(=O)C1=NNC(C(=O)c2ccccc2)C1c1ccc(Cl)cc1 (stereo not drawn)	18%	-6%	2%	-28%
COc1ccc(C2Nc3ccccc3C(=O)N2Cc2ccco2)cc1COc1ccc([N+](=O)[O-])cc1 (stereo not drawn)	5.9µM*	-10%	0%	?
COc1ccc(C)cc1NC(=O)C(=O)NNC(=O)c1ccco1	1.9µM*	-9%	-19%	-3%
COC(=O)c1sccc1NC(=O)Nc1cccc(C)c1C	4.1µM*	1%	-9%	23%
O=C1C=C(N(CCO)Cc2ccccc2)c2ccccc2C1=O	0%	-13%	nt	3.7µM*
Cc1[nH]c(=O)[nH]c(=O)c1/C=C/C(=O)OCC(C)C	-28%	-5%	2%	17%
COC(=O)[C@@]1(Cc2ccc(OC)cc2)[C@H]2c3cc(C(=O)N4CCCC4)n(CCn4cc([N+](=O)[O-])nc4C)c3C[C@H]2CN1C(=O)c1ccccc1	0.59µM*	10%	10%	?
SMILES	Pf growth 96h	SARS PLP yeast	NS1 function inh	Pf growth 48h
Cc1cc(C)c(NC(=O)CNC(=O)COC(=O)CNC(=O)c2ccc(Cl)cc2Cl)c(C)c1	33%	-3%	nt	4%
O=S(=O)(Nc1cccc(Br)c1)c1cccc2nsnc12	?	3%	-8%	19%
COc1ccc(N2CCN(C(=O)C(OC(C)=O)c3ccccc3)CC2)cc1 (stereo not drawn)	-2%	2%	7%	12%
CCOc1ccc(CCNC(=O)C2CCN(c3nn4c(=O)cc(C)nc4s3)CC2)cc1	59%	1%	3%	10µM*
COc1ccccc1-c1c(C)nn2c(N3CCCCCC3)cc(C)nc12	9.3µM*	-28%	-154%	10µM*
CC(C)(C)C(=O)N1CCN(c2nc3ccccc3o2)CC1	?	-2%	nt	4%
O=C(c1cccc(S(=O)(=O)N2CCCCC2)c1)N1CCN(Cc2ccccc2)CC1	?	1%	nt	?
CC(=O)N1N=C(c2ccc(C)c([N+](=O)[O-])c2)OC1(C)C	?	-2%	-5%	9.3µM*
CCn1c(/C=C\c2ccccc2C)nc2ccccc2c1=O	27%	1%	-5%	?
CCn1c(=N)n(CC(O)COc2ccc(C)cc2)c2ccccc21 (stereo not drawn)	13µM*	-2%	1%	3.7µM*
O=C(O)c1ccc(COc2ccc3ccccc3c2/C=C2/NC(=O)N(Cc3ccc(F)cc3)C2=O)cc1	32%	1%	14%	8.3µM*
COc1ccc(OC)c(CN2CCN(C(=O)[C@@H](NC(=O)c3cccc(C)c3)C(C)C)CC2)c1	?	2%	nt	10µM*
Cc1cc(C)c(S(=O)(=O)N2CCCCCC2)cc1Br	13%	-1%	-36%	-28%
O=C(CCCN1C(=O)/C(=C/c2cccs2)SC1=S)NNC(=O)c1cccnc1	15µM*	2%	5%	?
FC(F)(F)c1cccc(NC(=S)Nc2ccc(Cl)c(Cl)c2)c1	8.3µM*	-6%	-57%	0%
Cc1cc(=O)[nH]c(SCCc2ccccc2)n1	53%	0%	6%	15%
CC(C)(C)C(=O)N1CCN(c2ccc([N+](=O)[O-])c(NCc3cccnc3)c2)CC1	15%	2%	1%	?
CN=C(Nc1ccc(C)c(C)c1)SC1CC(=O)N(c2ccc(OC)cc2)C1=O (stereo not drawn)	47%	0%	-1%	12µM*
COC(=O)c1c(C)cc(C)n2c1nc1ccccc12	7.4µM*	0%	-16%	12%
Nc1c(S(=O)(=O)c2ccccc2)c2nc3ccccc3nc2n1/N=C/c1ccco1	?	-2%	13%	?
COc1ccc(N2CCC(CNC(=O)Nc3cccc(OC)c3)C2)cc1 (stereo not drawn)	-27%	4%	3%	nt
Cc1ccc(NC(=O)c2cccs2)cc1NC(=O)c1cccc(F)c1	?	9%	12%	9%
Cc1ccccc1CN1CCC(n2nccc2NC(=O)c2ccc3c(c2)OCO3)CC1	9.3µM*	-1%	4%	5%
CC(C)(C)c1cc(C(=O)Nc2ccc(F)cc2)n(Cc2ccc(F)cc2)n1	12µM*	-13%	-31%	10µM*
